# From PubChem
# The full list was thinned out, with hits kept by preference.
# Sa growth 42C: S. aureus growth inhibition | S. aureus RN4220 growth, OD600, 20 h, 42 °C; active compounds read low | relative growth, % (concentration not given with the values) | 170,000 compounds, 0.53% hits;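 active = relative growth at most 50% at the other temperature and 20+ points below 30 °C, or under 10% at both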
# Sa helicase inh: S. aureus DNA helicase inhibition. purified S. aureus helicase, fluorescence unwinding assay. 120,000 compounds, 0.05% hits. inhibition, % (no concentration beside the values); in the data active = inhibition above about 25%, passing the limit was not always enough;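 note: 0% = mean of negative control wells and 100% = mean of positive control wells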
# * marks the source's active call; other numbers are inactive results; x = not tested or not shown.
SMILES,Sa growth 42C,Sa helicase inh
NC(=O)CSc1nc(-c2ccccc2)nc2c1Cc1ccccc1O2,101,9
Cc1ccc(S(=O)(=O)/N=C2/C=C(Sc3ncn[nH]3)C(=O)c3ccccc32)cc1,2.1*,23
CCCCCS(=O)(=O)c1oc(-c2cccs2)nc1S(=O)(=O)c1ccc(C)cc1,88,x
CC(=O)Nc1c(OC(C)=O)c2ccccc2oc1=O,97,8
COc1cccc(C(=O)Nc2cccc(C)n2)c1,86,5
CCn1cc(C(=O)O)c(=O)c2cc(F)c(N3CCN(C(=O)c4ccccc4F)CC3)cc21,51,14
CCc1cc2c(=O)n(CC)c(SCC3CCCCO3)nc2s1 (configuration not stated),82,-4
Cc1cc(Nc2cc(F)ccc2C)nc(-n2nc(C)cc2C)n1,3.1*,x
CCC(c1nnc(SCC(=O)NCC(C)C)o1)N(C)C (configuration not stated),98,-6
COC(=O)c1ccc(O)c(Sc2cc(C(=O)OC)ccc2O)c1,1.9*,3
FC(F)Sc1ccc(N=C=S)cc1,-0.8*,3
COc1cccc(CSc2nnc(Cc3cccs3)n2C2CCCCC2)c1,5.8*,0
COc1ccc(OC)c(NC(=O)c2nc(S(=O)(=O)Cc3ccc(F)cc3)ncc2Cl)c1,-1.1*,x
N#C/C(=N\Nc1ccc(F)cc1)C(=O)NCC1CCCO1 (configuration not stated),93,-15
COc1cc(/C=N/N=C(N)N)ccc1OC(=O)c1ccc(C)cc1,-0.7*,12
COc1cc(-c2cc(C(=O)NN=C3CCN(C(C)=O)CC3)c3ccccc3n2)cc(OC)c1OC,93,-1
O=C1C(Sc2ncn[nH]2)=C/C(=N/S(=O)(=O)c2ccc(Cl)cc2)c2ccccc21,1.2*,24
CCn1cc(C(=O)O)c(=O)c2cc(F)c(N(C)CCc3ccc(OC)c(OC)c3)cc21,0.0*,23
CCOC(=O)c1c2c(n3ccccc13)C(=O)c1ccccc1C2=O,9.7*,-9
CCc1cccc(NC(=O)CCS(=O)(=O)c2ccc3c(c2)SCC(=O)N3)c1,106,6
C=CCNC(=O)Nc1ccc(F)c(Cl)c1,105,25
O=C(c1ncoc1-c1cccs1)N1CCN(Cc2cccc3ccccc23)CC1,88,1
NC(=O)c1ccc(-c2cccc(C(F)(F)F)c2)o1,95,8
CCOC(=O)C(C)(C)Sc1nc2c(c(=O)n1-c1ccc(F)cc1)SCC2,114,11
O=C(CCCCc1nc2ccccc2s1)Nc1ccccc1,101,-2
SMILES,Sa growth 42C,Sa helicase inh
Cc1cc(NC(=O)c2ccc3nc(N4CCOCC4)sc3c2)ccc1Br,80,-1
O=C(NCC[n+]1ccc2ccccc2c1)c1ccccc1,87,2
C=CCN(CC=C)Cn1nc(Nc2ccccc2F)sc1=S,71,-11
CCOc1ccc(CCNC(=O)c2ccc(CS(=O)Cc3cccc(Cl)c3)o2)cc1 (configuration not stated),24*,x
C=C1N(C)c2ccc(NC(=O)c3ccccc3)cc2C1(C)C,8.3*,-5
CCN(CC)c1ccc(C2C3=C(CC(C)(C)CC3=O)OC3=C2C(=O)CC(C)(C)C3)cc1,92,22
CC(=O)OCC1OC(n2c(Br)nc3c(N)ncnc32)C(OC(C)=O)C1OC(C)=O (configuration not stated),86,-14
CC(C)C(=O)Nc1ccc2[nH]c(=O)[nH]c2c1,93,15
Cc1noc(C)c1CSCC(=O)N1CCSC1=Nc1cccc(Cl)c1C,112,-4
CCc1nc2sc3c(c2c(=O)[nH]1)CCC3,x,5
Cn1c(SCC(=O)c2ccc(Cl)cc2)nnc1-c1ncc(C(F)(F)F)cc1Cl,105,x
Cc1nn(-c2ccccc2)c2c1C(c1ccc(Cl)cc1)N1C(=N2)C(=O)Nc2ccccc21 (configuration not stated),101,12
O=C1COc2cc(S(=O)(=O)CCC(=O)N3CCCCCC3)ccc2N1,92,-2
O=C(CCN1CCOCC1)c1ccc(Br)cc1,-0.4*,5
Cc1ccc(-c2cc(C(F)F)nc(S(C)(=O)=O)n2)cc1,36*,3
CCN1C(=O)S/C(=C/c2ccc(N3CCCC3)c(F)c2)C1=O,116,-4
CC(NC(=O)Nc1cccc(C(F)(F)F)c1)c1nc2ccccc2[nH]1 (configuration not stated),0.5*,-6
CCCn1cnc2cc(NCc3ccc(Br)cc3)ccc21,0.3*,5
CC[n+]1ccc(C)c2ccccc21,99,2
CCCN1C(C(=O)c2ccccc2)=C(OC(=O)c2ccc(F)cc2)c2ccccc2S1(=O)=O,26,x
CCOc1ccc(-n2c(O)c(C=Nc3cc(C)on3)c3ccccc3c2=O)cc1,96,-8
Cc1ccc(-c2cc(C(F)F)nc(NCc3ccco3)n2)cc1,106,19
O=c1[nH]c2nonc2nc1Nc1ccccc1F,29,2
CSc1cccc(NC(=O)CC2SC(=Nc3ccc(F)c(F)c3)NC2=O)c1 (configuration not stated),108,x
CC1(C)C(=O)N(CC(O)CNc2ccccc2)C(=O)N1CN1C(=O)N(CC(O)CNc2ccccc2)C(=O)C1(C)C (configuration not stated),89,-16
SMILES,Sa growth 42C,Sa helicase inh
O=C(Cc1cn2ccsc2n1)OCC(=O)N1CCc2ccccc21,95,1
Cc1ccccc1N=Cc1ccc(N(C)C)cc1,88,-18
Cc1ccc(CNC(=O)c2c[nH]n3c(=O)c(Cc4ccc(F)cc4Cl)c(C)nc23)cc1,0.6*,x
CS(=O)(=O)c1ccccc1-c1nnc(NC(=O)c2ccc3c(c2)OCCO3)o1,74,x
CC(C)(Oc1ccc(Cl)cc1)C(=O)Nc1nnc(C(F)(F)F)s1,-1.1*,32
CCOc1ccccc1CNc1ncnc2c1nc1n2CCCCC1,109,7
O=c1[nH]cc(N=Cc2ccncc2)c(=O)[nH]1,86,19
N#CC1=C(N)SC(N)=C(C#N)C1c1cccc(C(F)(F)F)c1,80,-85
COc1ccc(CCNC(=O)c2cc(C)nc3c2c(C)nn3-c2ccccc2)cc1OC,101,x
CCC(c1nnc(SCC(=O)NCCc2ccc(Cl)cc2Cl)o1)N(C)C (configuration not stated),88,44*
C=CCSc1nnc(NC(=O)/C=C/c2c(Cl)nc3sccn23)s1,71,-2
Oc1c(CN2CCOCC2)cc(Cl)c2cccnc12,1.3*,-3
Cc1cccc(N2C(=O)/C(=C3/C(=O)N(CC(=O)O)c4ccccc43)SC2=S)c1C,91,17
O=c1c2ccccc2n2c(-c3ccsc3)nnc2n1CCc1ccccc1,77,-18
CC(=O)NC1=CC(=O)c2nonc2C1=O,-0.7*,19
Cn1c(=N)n(CC(=O)c2ccc(-c3ccccc3)cc2)c2ccccc21,117,8
CC(=O)Oc1ccccc1C(=O)NCc1ccc(F)cc1,76,-5
CC1=CC(=O)C=C(C)C1=NS(=O)(=O)c1ccccc1,-0.4*,18
COc1cccc(OCc2nnc(SCc3ccccc3)n2C)c1,3.8*,17
CCN1/C(=C\C=C2\C(=O)N(C)C(=S)N2C)Sc2ccccc21,81,-3
O=C1c2ccccc2OCC1c1ccccc1 (configuration not stated),90,x
CO[C@@]1(NC(=O)Cc2cccs2)C(=O)N2C(C(=O)O)=C(COC(N)=O)CS[C@@H]21,-1.0*,x
CC1CCc2c(sc(NC(=O)CCN3CCOCC3)c2C#N)C1 (configuration not stated),96,8
COc1ccc(-c2cc(C(F)F)nc(-n3nc(C)cc3C)n2)cc1,107,13
CCn1cc(C(=O)N(C)CC(OC)OC)c(=O)c2cc(S(=O)(=O)N3CCc4ccccc4C3)ccc21,103,-1
